Bioassay records deposited in PubChem by National Center for Advancing Translational Sciences (NCATS).
A selection: hits, their analogues and other compounds. The true share with any hit is near 3.1%.
VDR inh – inhibitors of human vitamin D receptor. P11473. VDR-SRC2-3 peptide fluorescence polarization, 2 h. Potency, µM, for inactives: max response, negative = inhibition, actives largely listed as inhibitors. 0.93% of 400,000 active. AID 504847; further: potency means the concentration at half of the fitted maximal effect; on the % scale 0 is the no-effect control and ±100 the full control effect
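The screen uses fluorescence polarization to detect compounds that interfere with recruitment of the SRC2-3 coactivator peptide to VDR; plates are read after 2 h at room temperature.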
TSHR antag – blocks TSH signaling through the human TSH receptor | TSHR-expressing cells, TSH-stimulated cAMP HTRF, 2 h; active compounds read low | activity change, negative = inhibition, % at 11.5 µM | 0.2% of 330,000 active;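 active means activity change below a set negative limit, meaning inhibition stronger than a set level, cut at about -70% in these data; inconclusive means activity change between two set negative limits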; further: on the % scale 0 is the no-effect control and ±100 the full control effect
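TSHR-expressing cells, 200/well, pre-treated with compound, then stimulated with EC80 TSH (4nM final) for 2 hours at 37 deg C. cAMP measured by competitive HTRF: anti-cAMP cryptate antibody in lysis buffer plus cAMP-d2, read after 30 minutes at room temperature.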
PLK1 PBD block – blocks phosphopeptide binding to human PLK1 polo-box domain. P53350. Plk1 PBD binding of FITC phosphopeptide, fluorescence polarization. Potency, µM, without a hit: max response, negative = inhibition, usual class: inhibitors. 2.8% of 360,000 active; further: potency means the concentration at half of the fitted maximal effect; series mostly up to about 57 µM; on the % scale 0 is the no-effect control and ±100 the full control effect; nearly all actives have a fitted effect of over 65% in size
Vif-APOBEC3G blk – blocks the Vif interaction with human APOBEC3G | AID 602310 | 0.076% of 410,000 active | Potency, µM (series often up to 46.1 µM), inactives show at the top dose activity, negative = active, most hits filed as inhibitors | HeLa A3G-eYFP + Vif (tagged APOBEC3G with the HIV-1 protein that degrades it), YFP fluorescence, overnight; further: potency means the concentration at half of the fitted maximal effect; on the % scale 0 is the no-effect control and ±100 the full control effect; nearly all actives have a fitted effect of over 60% in size
Target sequence (Q9HC16 whole entry, looked up): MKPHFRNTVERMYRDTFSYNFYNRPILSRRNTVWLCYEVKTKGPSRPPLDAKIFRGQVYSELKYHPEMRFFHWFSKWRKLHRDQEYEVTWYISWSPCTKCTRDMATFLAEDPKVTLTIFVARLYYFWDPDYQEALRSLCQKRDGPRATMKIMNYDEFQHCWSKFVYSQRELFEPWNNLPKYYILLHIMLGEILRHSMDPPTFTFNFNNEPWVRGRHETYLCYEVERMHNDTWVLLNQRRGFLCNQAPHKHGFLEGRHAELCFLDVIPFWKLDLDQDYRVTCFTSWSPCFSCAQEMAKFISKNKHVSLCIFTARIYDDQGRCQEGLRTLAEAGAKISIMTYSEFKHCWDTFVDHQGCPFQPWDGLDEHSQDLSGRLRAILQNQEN
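HeLa cells stably expressing Vif and C-terminally eYFP-tagged A3G, seeded overnight at 37 deg C, then exposed to compound by pintool overnight at 37 deg C. Rise in yellow fluorescence (Ex 488/Em 500-530, Acumen) marks blocked Vif-driven A3G degradation.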
Vif-A3F inh – blocks the Vif interaction with APOBEC3F; 0.2% of 390,000 active; AID 602313; Potency, µM (highest dose often 46.1 µM), without a hit: at the top dose activity, negative = active; HeLa A3F-eYFP + Vif (tagged APOBEC3F with the HIV-1 protein that degrades it), YFP fluorescence increase; further: potency means the concentration at half of the fitted maximal effect; % of control where 0% means no effect; nearly all actives have a fitted effect of over 65% in size
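Fluorescence increase (Ex 488/Em 500-530) after overnight compound treatment at 37 deg C flags inhibition of Vif-driven A3F-eYFP loss in stable HeLa A3F-eYFP/Vif cells seeded overnight beforehand.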
Starred values were filed as active, the others as inactive; ? = inconclusive; / = no result shown. Unless noted, the call rests on the fitted dose curve; in most records, active means well fitted curve in the direction sought with a large enough effect; inconclusive means small, poorly fitted or top-dose-only effect, or another doubt; inactive means no such curve, though single readings can be large; an effect the other way counts as inactive or inconclusive.

SMILES	VDR inh	TSHR antag	PLK1 PBD block	Vif-APOBEC3G blk	Vif-A3F inh
CC(Oc1cc2oc(=O)c3c(c2cc1Cl)CCCC3)C(=O)NCCN1CCOCC1 (stereo not drawn)	?	6	24µM*	2%	-1%
C=CCn1c(SCC)nc2ccccc2c1=O	-2%	/	/	2%	/
CC(C)(C)CC(C)(C)N=C1Nc2ccc(Cl)cc2NC12C[C@H]1CCC(=O)N3CC[C@@H](C2)[C@@H]13 (stereo partly drawn)	/	/	/	-8%	/
O=C(NC(=S)NCCc1ccc(Cl)cc1)c1ccco1	?	-14	30µM*	-5%	-9%
Cc1sc2nc(SCC(=O)Nc3ccc(S(N)(=O)=O)cc3)[nH]c(=O)c2c1C	3%	-8	-13%	-4%	-6%
Nc1c(-c2ccccc2)c(CSc2nc3ccccc3[nH]2)nn1-c1ccc(C(=O)O)cc1	?	2	15µM*	1%	3%
O=C(C[n+]1ccccc1)c1ccc(O)c(O)c1	/	/	/	1%	/
CC(=O)N(O)c1ccc(/C=C2\C=Cc3ccccc32)cc1	/	/	/	-9%	/
O=C(O)c1cccc(-c2ccc(/C=C3/SC(=Nc4ccccc4)N(Cc4cccnc4)C3=O)o2)c1	-13%	-5	24µM*	1%	?
CCCCCOC(=O)c1[nH]c2c(c1C)C(=O)CC(c1ccco1)C2 (stereo not drawn)	79µM*	-4	24µM*	-24%	-26%
O=C1NN(c2ccccc2)C(=O)/C1=C\c1ccccc1OCC(=O)N1CCOCC1	?	-1	21µM*	0%	3%
Cc1[nH]n(-c2ccccc2)c(=O)c1C(c1ccc(O)c([N+](=O)[O-])c1)c1c(C)[nH]n(-c2ccccc2)c1=O	?	/	24µM*	0%	2%
COc1ccc(-c2cc(C(C)=O)c(C)n2CCC(=O)Nc2ccc(C(F)(F)F)cc2)cc1	0%	/	/	3%	0%
COc1cc(/C=C2\SC(=O)NC2=O)ccc1Oc1ccc([N+](=O)[O-])cc1[N+](=O)[O-]	?	-35	21µM*	-11%	-3%
Cc1ccc(Cl)cc1N1CCN(C(=O)c2c(C)oc3ncnc(N4CCOCC4)c23)CC1	3%	/	/	-6%	4%
COc1ccc(C(=O)/C=C2/C(=O)Nc3ccccc32)cc1OC	-15%	12	-23%	-26%	-19%
CCOc1ccc(NC(=S)Nc2cccnc2)cc1	-19%	-3	30µM*	-1%	13%
CCOc1cc(C(N)=O)cc(Cl)c1OCC	-19%	-2	21µM*	5%	-5%
COc1ccc(C(=O)NCC(c2cccs2)S(=O)(=O)c2cccs2)cc1 (stereo not drawn)	-3%	/	/	3%	2%
CC(c1ccc(N(C)C)cc1)c1ccnc2ccccc12 (stereo not drawn)	/	/	/	-7%	/
Cc1c(N=C2C=CC(=O)c3ccccc32)c(=O)n(-c2ccccc2)n1C	?	-19	19µM*	-6%	4%
COc1cccc(NC2=C(C#N)C(=O)NC(c3cccc(OC)c3O)S2)c1 (stereo not drawn)	?	7	-27%	1%	1%
CCCc1nnc2n1N=C(c1ccc([N+](=O)[O-])cc1)CS2	-6%	0	0%	2%	-3%
Cc1ccc(-n2nc3c(SCCN4CCOCC4)nnc(C)c3c2C)cc1	?	12	5%	?	25µM*
COc1ccccc1NC(=O)C(Sc1ccccc1)c1ccccc1 (stereo not drawn)	17%	17	4%	-3%	8%
SMILES	VDR inh	TSHR antag	PLK1 PBD block	Vif-APOBEC3G blk	Vif-A3F inh
O=C1NC(=O)/C(=C\c2ccc(Sc3ccc(Cl)cc3)o2)N1	-3%	-10	?	1%	0%
Cc1ccc(CCNc2nc3c(S(=O)(=O)c4ccc(C)cc4)nnn3c3ccsc23)cc1	-1%	/	/	1%	9%
CC(Oc1ccccc1)C(=O)N1CCN=C1SCc1ccccc1F (stereo not drawn)	4%	-4	2%	-2%	7%
Clc1ccc(-c2nc(CSc3ccccn3)cs2)cc1	/	/	-23%	-3%	-1%
Cc1occc1C(=O)NNC(=O)Nc1ccc(Cl)c(Cl)c1	?	15	6.7µM*	-2%	9%
Cc1[nH][nH]c(=O)c1C(c1ccc(-c2ccc(C(=O)O)cc2)o1)c1c(C)[nH][nH]c1=O	?	-18	24µM*	0%	-14%
CC(C)=CCC1=C(OCC(=O)O)C(=O)c2ccccc2C1=O	?	31	30µM*	-6%	5%
